# In PubChem BioAssay (Tox21):
# Values joined by “and” are separate entries in the source; they are usually repeats but may differ in a detail not shown here. Identical values can stand only once. Results filed as inconclusive are left out. Active and inactive are the calls of the source. Calls follow the shape of the dose curve; as a rule, active = well fitted curve in the direction sought with a large enough effect in the repeat runs; inconclusive = weak or mixed curves; inactive = no such curve, though single readings can be large; an effect the other way counts as inactive or inconclusive.
# Tested on: not listed separately
# Test: qHTS assay to identify small molecule antagonists of the estrogen receptor alpha (ER-alpha) signaling pathway using the BG1 cell line - cell viability counter screen (AID 743081);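 also: compound given together with 17beta-estradiol as the ER stimulus; nearly all actives have a fitted effect of over 45% in size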
# Conditions: BG1Luc4E2 viability, CellTiter-Fluor, 22 h; series mostly up to 70.3 µM; activity change, negative = cytotoxicity: at the top concentration
# % is scaled to controls: 0 for no effect and ±100 for the full control effect.
Structure (SMILES),"activity change, negative = cytotoxicity",Potency
CCCCOC(=O)CCC(=O)OCCCC,-3.02% (inactive),–
CCOC(=O)C1OC1(C)c1ccccc1 (centres undefined),–,inactive
O=C1CC[C@@]2(O)[C@H]3Cc4ccc(O)c5c4[C@@]2(CCN3CC2CC2)[C@H]1O5,3.4% (inactive),–
O=S(=O)(c1ccccc1)c1ccccc1,21.1% (inactive),–
CCCCNC(=O)OCC#CI,-3.2% (inactive),–
CCCCCl,–,inactive
CC[N+]1(C)CCCC(OC(=O)C(O)(c2ccccc2)c2ccccc2)C1 (centres undefined),-4.87% (inactive),–
CCCCCCCCP(=O)(O)O,16.3% (inactive),–
O=C(O)c1cc(Cl)ccc1Cl,5.74% (inactive),–
Cc1ccccc1,–,inactive
C[C@]12C=CC3=C4CCC(=O)C=C4CC[C@H]3[C@@H]1CC[C@@H]2O,0.112% (inactive),–
Nc1ccccc1C(=O)OCCc1ccccc1,–,inactive
O=C(N[C@H]1CN2CCC1CC2)c1ccc2c(c1)OCCO2,-10.7% (inactive),–
CC(C)CCON=O,–,inactive
N#CC1(N=NC2(C#N)CCCCC2)CCCCC1,-6.47% (inactive),–
CCCN(CCOc1c(Cl)cc(Cl)cc1Cl)C(=O)n1ccnc1,-8.12% (inactive),–
CC(Oc1cccc(Cl)c1)C(=O)O (centres undefined),17.6% (inactive),–
CC(Cl)C(=O)O (centres undefined),0.337% [at 95 µM] (inactive),–
O=[N+]([O-])/C=C/c1ccccc1,–,inactive

Structure (SMILES),"activity change, negative = cytotoxicity",Potency
C[N+](C)(C)CCOC(=O)C(O)(c1ccccc1)c1ccccc1,8.56% (inactive),–
C=CCc1ccc(OC(=O)Cc2ccccc2)c(OC)c1,20.1% (inactive),–
CCc1cnc(C2=NC(C)(C(C)C)C(=O)N2)c(C(=O)O)c1 (centres undefined),–,inactive
FC(F)OC(F)(F)C(F)Cl (centres undefined),–,inactive
ClCc1ccccc1Cl,9.57% [at 95 µM] (inactive),–
OCCCl,1.84% (inactive),–
C=CCSSCC=C,2.5% (inactive),–
COc1ccccc1N1CCNCC1,-3.96% (inactive),–
O=C(NCNC(=O)NC1C(=O)NC(=O)N1CO)NC1C(=O)NC(=O)N1CO (centres undefined),–,inactive
Clc1ccc(Cl)c(Cl)c1,–,inactive
CC(=O)NNc1ccccc1,-3.77% (inactive),–
COc1ccc2c(c1OC)C(=O)O[C@H]2[C@@H]1c2cc3c(cc2CCN1C)OCO3,-1.03% (inactive),–
CC(C)(C#N)C(C)(C)C#N,-8.32% [at 95 µM] (inactive),–
Cc1ccc(N)c(C)c1,–,inactive
CCCC[P+](CC)(CCCC)CCCC (tested in a mixture with another compound),1.46% [at 95 µM] (inactive),–
C[N+]1(CCF)[C@@H]2CC[C@H]1CC(OC(=O)C(O)(c1ccccc1)c1ccccc1)C2 (some centres undefined),1.11% (inactive),–
O=C(O)C(Cl)(Cl)Br,6.67% [at 95 µM] (inactive),–
C[Si](Cn1cncn1)(c1ccc(F)cc1)c1ccc(F)cc1,-3.4% (inactive),–

# Target: Aromatase (Homo sapiens) (UniProt P11511)
# Sequence (P11511 whole entry, looked up): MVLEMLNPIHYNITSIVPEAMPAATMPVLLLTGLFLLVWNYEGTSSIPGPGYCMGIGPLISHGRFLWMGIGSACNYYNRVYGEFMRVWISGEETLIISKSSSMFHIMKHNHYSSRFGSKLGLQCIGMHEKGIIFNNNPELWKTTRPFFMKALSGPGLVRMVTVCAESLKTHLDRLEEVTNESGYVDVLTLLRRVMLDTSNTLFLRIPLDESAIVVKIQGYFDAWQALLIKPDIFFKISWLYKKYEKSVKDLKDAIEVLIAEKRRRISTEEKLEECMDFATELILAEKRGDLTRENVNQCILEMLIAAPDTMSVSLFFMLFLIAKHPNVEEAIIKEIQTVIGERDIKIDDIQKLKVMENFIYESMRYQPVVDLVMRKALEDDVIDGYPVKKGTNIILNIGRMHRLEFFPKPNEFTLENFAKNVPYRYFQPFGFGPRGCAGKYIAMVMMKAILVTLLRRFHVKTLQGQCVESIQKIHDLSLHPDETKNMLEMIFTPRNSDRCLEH
# Test: qHTS assay to identify aromatase inhibitors (AID 743083); also: nearly all actives have a fitted effect of over 55% in size; also: potency is read from the fitted curve at half-maximal effect
# Conditions: MCF-7 aro ERE, testosterone-driven ERE luciferase, 24 h; series mostly up to 70.3 µM; activity, negative = inhibition: at the top concentration
Structure (SMILES),"activity, negative = inhibition",Potency
CCCCOC(=O)CCC(=O)OCCCC,-17.9% (inactive),–
CCOC(=O)C1OC1(C)c1ccccc1 (centres undefined),11.6% (inactive),–
O=C1CC[C@@]2(O)[C@H]3Cc4ccc(O)c5c4[C@@]2(CCN3CC2CC2)[C@H]1O5,10.1% (inactive),–
O=S(=O)(c1ccccc1)c1ccccc1,-0.0038% (inactive),–
CCCCNC(=O)OCC#CI,–,4.83 µM (active) and 13.7 µM (active)
CCCCCl,–,inactive
CC[N+]1(C)CCCC(OC(=O)C(O)(c2ccccc2)c2ccccc2)C1 (centres undefined),-14.1% (inactive),–
CCCCCCCCP(=O)(O)O,1.92% (inactive),–
O=C(O)c1cc(Cl)ccc1Cl,-2.95% (inactive),–
Cc1ccccc1,–,inactive
C[C@]12C=CC3=C4CCC(=O)C=C4CC[C@H]3[C@@H]1CC[C@@H]2O,39.2% (inactive),–
O=C(N[C@H]1CN2CCC1CC2)c1ccc2c(c1)OCCO2,14.1% (inactive),–
CC(C)CCON=O,–,inactive
N#CC1(N=NC2(C#N)CCCCC2)CCCCC1,-5.55% (inactive),–
O=C(N/N=C/c1ccc([N+](=O)[O-])o1)c1cc([N+](=O)[O-])cc([N+](=O)[O-])c1O,38.9% (inactive),–
CCCN(CCOc1c(Cl)cc(Cl)cc1Cl)C(=O)n1ccnc1,–,1.57 µM (active) and 969 nM (active)
CC(Oc1cccc(Cl)c1)C(=O)O (centres undefined),4.02% (inactive),–
CC(Cl)C(=O)O (centres undefined),1.23% [at 95 µM] (inactive),–
O=[N+]([O-])/C=C/c1ccccc1,–,27.8 µM (active)

Structure (SMILES),"activity, negative = inhibition",Potency
C[N+](C)(C)CCOC(=O)C(O)(c1ccccc1)c1ccccc1,-1.1% (inactive),–
C=CCc1ccc(OC(=O)Cc2ccccc2)c(OC)c1,20.3% (inactive),–
CCc1cnc(C2=NC(C)(C(C)C)C(=O)N2)c(C(=O)O)c1 (centres undefined),–,inactive
FC(F)OC(F)(F)C(F)Cl (centres undefined),–,inactive
ClCc1ccccc1Cl,-14.3% [at 95 µM] (inactive),–
OCCCl,12.2% (inactive),–
C=CCSSCC=C,24.6% (inactive),–
COc1ccccc1N1CCNCC1,1.07% (inactive),–
O=C(NCNC(=O)NC1C(=O)NC(=O)N1CO)NC1C(=O)NC(=O)N1CO (centres undefined),–,inactive
Clc1ccc(Cl)c(Cl)c1,–,inactive
CC(=O)NNc1ccccc1,-11.2% (inactive),–
COc1ccc2c(c1OC)C(=O)O[C@H]2[C@@H]1c2cc3c(cc2CCN1C)OCO3,-4.1% (inactive),–
CC(C)(C#N)C(C)(C)C#N,0.136% [at 95 µM] (inactive),–
Cc1ccc(N)c(C)c1,–,inactive
CCCC[P+](CC)(CCCC)CCCC (tested in a mixture with another compound),13.6% [at 95 µM] (inactive),–
C[N+]1(CCF)[C@@H]2CC[C@H]1CC(OC(=O)C(O)(c1ccccc1)c1ccccc1)C2 (some centres undefined),-0.973% (inactive),–
O=C(O)C(Cl)(Cl)Br,9.26% [at 95 µM] (inactive),–
C[Si](Cn1cncn1)(c1ccc(F)cc1)c1ccc(F)cc1,–,316 nM (active) and 545 nM (active)
